DNMT1 inh: blocks human DNA methyltransferase DNMT1; P26358; DNMT1 molecular beacon, Hinp1I cleavage, fluorescence; hit rate 0.83% among 360,000; inhibition (reported as % activation of signal), % at 10 µM; in the data active = inhibition above about 50%
MBD2 inh: inhibitors of human MBD2 binding to methylated oligonucleotide. Q9UBB5. inhibition, % at 4.4 µM. TR-FRET. AID 686964. hit rate 0.31% among 370,000; in the data active = inhibition above about 13%
rCAG binder: r(CAG) repeat RNA binding; AID 651821; inhibition, % at 3 µM; TO-PRO-1 dye displacement fluorescence; hit rate 1.3% among 370,000;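 active = inhibition above the plate cutoff, the mean of all test compounds on that plate plus 3 SD, cut at about 35% in these data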;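 note: 0% = DMSO alone and 100% = 100 µM mitoxantrone as full dye displacement; higher means more dye released from RNA so lower well fluorescence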
UHRF1 MBD2 ctr: blocks human UHRF1 binding to methylated DNA; Q96T88; hit rate 0.75% among 370,000; UHRF1 binding to methylated oligo, TR-FRET; AID 687016; inhibition, % at 4.4 µM; in the data active = inhibition above about 21%;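 note: UHRF1 SRA domain binding a hemimethylated CpG hairpin DNA probe; 0% = median of test compound wells and 100% = reference inhibitor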
Target sequence (Q96T88 whole entry, looked up, the tested form may be a part): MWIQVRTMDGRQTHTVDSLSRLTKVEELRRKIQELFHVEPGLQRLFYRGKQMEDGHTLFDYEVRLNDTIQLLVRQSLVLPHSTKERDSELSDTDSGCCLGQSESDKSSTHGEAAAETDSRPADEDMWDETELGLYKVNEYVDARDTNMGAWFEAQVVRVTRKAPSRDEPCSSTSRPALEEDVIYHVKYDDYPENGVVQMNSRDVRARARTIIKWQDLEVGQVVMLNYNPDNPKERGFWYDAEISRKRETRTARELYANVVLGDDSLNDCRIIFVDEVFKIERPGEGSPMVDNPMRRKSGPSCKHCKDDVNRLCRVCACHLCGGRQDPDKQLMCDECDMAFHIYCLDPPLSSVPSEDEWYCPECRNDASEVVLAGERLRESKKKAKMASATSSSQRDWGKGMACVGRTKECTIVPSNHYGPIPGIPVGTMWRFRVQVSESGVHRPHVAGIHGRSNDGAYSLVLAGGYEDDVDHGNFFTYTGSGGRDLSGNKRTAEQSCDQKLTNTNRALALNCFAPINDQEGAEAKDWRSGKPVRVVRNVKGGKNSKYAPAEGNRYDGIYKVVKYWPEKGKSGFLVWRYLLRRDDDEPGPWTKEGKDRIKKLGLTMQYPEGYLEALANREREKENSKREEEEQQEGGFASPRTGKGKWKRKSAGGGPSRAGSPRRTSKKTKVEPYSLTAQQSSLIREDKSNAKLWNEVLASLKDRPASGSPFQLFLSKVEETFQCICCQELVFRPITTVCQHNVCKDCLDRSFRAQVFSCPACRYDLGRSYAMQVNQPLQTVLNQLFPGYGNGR
PG9 Ab binder: small molecules binding HIV-1 gp120 antibody PG9; TR-FRET gp120-PG9 antibody binding; inhibition, % at 6.7 µM; hit rate 0.43% among 360,000; AID 624416; in the data active = inhibition above about 8.5%
LEDGF integ inh: blocks HIV-1 LEDGF/p75-dependent DNA integration | TR-FRET IN-LEDGF/p75 DNA integration, Eu/Cy5 | inhibition, % at 3.7 µM | hit rate 0.64% among 370,000;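 active = inhibition above the screen-wide mean plus 3 SD, cut at about 13% in these data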;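 note: signal is the Cy5 over europium emission ratio at 671 and 618 nm; 0% = plate median of compound wells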
Active calls of the source: *; i = inactive; x = not tested or not shown; + = active, no number. Most compounds without a hit are left out; they make up all but 3.5% or so of the library.

SMILES	DNMT1 inh	MBD2 inh	rCAG binder	UHRF1 MBD2 ctr	PG9 Ab binder	LEDGF integ inh
COC(=O)C1CN(C2CCCC2)CCS(=O)(=O)N1Cc1ccc(Cl)cc1 (stereo not given)	x	0.7	3.6	0.9	x	-3.6
COc1ccc2nc(NC(=O)Nc3ccccc3)sc2c1	1.0	4.7	43.1*	-0.5	-0.5	-0.9
COC1=CC(=Cc2c(N)n3nc(CC(=O)N4CCCCC4)sc3nc2=O)C=C(OC)C1=O	5.8	11.9	24.6	32.1*	-5.2	-0.4
CCN(CC)C(=O)Oc1ccc2oc(=O)cc(-c3cc4cccc(OC)c4o3)c2c1	-4.4	4.1	6.1	21.2*	-2.4	-1.1
Cc1ccc(CNC(=O)c2c(-c3ccccc3Cl)noc2C)cc1	1.9	-0.5	-2.1	-0.9	-0.6	-3.7
CC(C)N1Cc2nnn(Cc3ccc(F)cc3)c2-c2cc(F)ccc2S1(=O)=O	x	-2.2	1.4	0.9	x	1.4
CNC(=O)c1c(NC(=O)CCS(=O)(=O)c2ccc(F)cc2)sc(C)c1C	-1.9	-1.8	-0.6	0.1	-2.9	0.2
O=C(C[C@H]1C/C=C\CC[C@@H](Cc2ccc(F)cc2)C(=O)OCCNC1=O)NCCO	11.1	6.3	-2.7	-0.2	0.4	2.4
COc1ccccc1N1CCN(C(=O)C2CCCN(S(=O)(=O)c3ccc4c(c3)oc(=O)n4C)C2)CC1 (stereo not given)	1.0	7.2	-3.0	24.4*	-1.6	-3.4
NC(=O)COC(=O)c1cccc(S(=O)(=O)N2CCN(c3ccccc3)CC2)c1	2.4	4.0	-1.4	1.0	2.4	0.3
O=C(c1cncc(Br)c1)N1CCN(S(=O)(=O)c2ccc3ccccc3c2)CC1	-1.9	-1.4	1.9	3.5	-2.3	23.1*
COC1(OC)C(/C=C/c2ccc(C)cc2)C(C#N)(C#N)C1(OC)OC (stereo not given)	-0.6	8.5	0.1	21.1*	1.2	0.6
O=C(NC1CCCCN(Cc2cccc(C(F)(F)F)c2)C1=O)c1ccc(-c2ccccc2)cc1 (stereo not given)	x	1.8	4.0	-1.0	x	-1.3
CCN(CC)c1ccc(/C=N/NC(=O)Nc2ccccc2)cc1	-17.1	-3.3	-1.3	-2.3	-5.0	2.6
O=C1NC(=O)/C(=C\c2ccc(Br)o2)S1	42.5	2.1	11.7	45.1*	0.2	11.4
C(=N\Nc1nc2ccccc2[nH]1)/c1ccncc1	0.1	3.4	-0.6	0.4	-8.2	-4.1
O=C(CCc1ccc(S(=O)(=O)N2CCOCC2)cc1)OCC(=O)c1ccccc1F	0.0	2.8	-0.3	-2.7	-1.8	1.9
Cc1cc(/C=N/N2CCN(C)CC2)c(C)n1-c1ccc(Cl)cc1	-5.4	3.4	-0.8	30.3*	-2.9	0.6
CC(C)Cc1cc(C(=O)Nc2ccc(F)cc2F)no1	5.9	0.0	0.3	24.2*	0.1	2.9
CC(=O)Nc1ccc(S(=O)(=O)N2CCN(C(=O)C3COc4ccccc4O3)CC2)cc1 (stereo not given)	-0.4	0.4	0.0	0.9	0.3	4.1
COC(=O)COc1coc(CN2CCN(c3cccc(Cl)c3)CC2)cc1=O	4.2	5.1	-4.7	20.9*	-0.5	7.5
CCCNC(=O)Cn1c(=O)/c(=C/c2ccc(-c3ccc([N+](=O)[O-])cc3)o2)s/c1=C\C(=O)C(C)(C)C	29.8	1.6	18.4	11.1	0.4	5.6
O=C(c1ccc(C(F)(F)F)cc1)N1CCC(=O)N(C(COCc2ccccc2)Cc2ccccc2)CC1 (stereo not given)	0.3	-4.3	-7.1	40.1*	1.1	-1.7
CCOc1cc(C(N)=O)cc(Cl)c1OCc1ccccc1	1.5	0.5	-2.6	-0.1	-2.0	0.2
O=C(CNS(=O)(=O)c1ccccc1)N1CCCC1	-2.7	12.9	-1.4	21.3*	-2.5	6.8
SMILES	DNMT1 inh	MBD2 inh	rCAG binder	UHRF1 MBD2 ctr	PG9 Ab binder	LEDGF integ inh
c1ccc2c(NCCc3c[nH]c4ccccc34)c3ccccc3nc2c1	72.4*	3.8	26.3	-6.3	-4.1	-4.0
CC(C)(C)NC(=O)NC(=O)COC(=O)c1cccc(NS(=O)(=O)c2ccc(F)c(F)c2)c1	-1.3	-7.2	16.2	-3.5	-1.7	2.0
COCCN1C(=O)COc2ccccc2C1C(=O)Nc1c(C)cccc1C (stereo not given)	x	6.2	2.9	21.2*	1.4	-0.4
CCC(=O)N1CCCC(C(=O)Nc2nc3ccccc3[nH]2)CC1 (stereo not given)	1.5	-5.8	2.5	-1.7	-1.1	2.3
N#Cc1c(N)sc(=S)c2c1CCCCC2	17.1	10.0	14.0	21.1*	1.0	19.2*
CC(C)(C)OC(=O)C[C@H]1C/C=C\C[C@@H](CC(=O)N[C@H](CO)Cc2ccccc2)C(=O)N2CCC[C@H]2COC1=O	4.0	2.5	-11.9	-0.1	0.8	-0.2
Brc1ccc(CSc2nnc3ccccn23)cc1	2.2	6.8	-3.2	32.6*	-3.3	-0.4
CC(C)(C)Cc1c(-c2ccccc2)nc2ccc(Cl)cn12	16.6	8.9	-0.6	20.9*	-0.9	-3.9
CSc1ccccc1NC(=O)CN(C)C(=O)CCc1c[nH]c2ccccc12	-1.9	5.2	0.1	20.8*	1.0	-5.1
COC(=O)c1c(-c2ccco2)csc1NC(=O)C1CC=CCC1C(=O)O (stereo not given)	12.0	2.5	23.3	3.2	9.7*	3.5
COc1cc(NCc2ccccc2O)c2ncccc2c1	-13.8	-1.5	4.4	0.0	0.5	1.3
Cc1cc(NC(=O)CSc2c3c(nc4ccccc24)CCC3)no1	2.7	-4.7	3.9	-2.4	-1.9	-2.4
COc1ccccc1N(C)S(=O)(=O)c1ccc(C(=O)N(C)Cc2cccc(F)c2)cc1	-6.9	2.8	2.1	3.0	-1.4	0.5
CNC(=O)CN(c1cc(C)ccc1OC)S(=O)(=O)c1ccc(C)cc1	1.3	6.2	-4.3	41.5*	1.6	2.1
CCc1ccccc1-n1nnnc1SCC(=O)Nc1ccc(N2CCN(C)CC2)cc1	-2.3	4.5	-1.2	5.3	-2.7	-7.3
CCOC(=O)C1CCCN(C(=O)c2cc(Cl)ccc2Cl)C1 (stereo not given)	0.8	9.5	0.7	21.9*	-0.3	-0.1
COc1ccc(OCC(O)CNC(=O)Nc2cccc3ccccc23)cc1 (stereo not given)	2.2	-4.6	-5.1	-1.9	-0.8	1.2
C=CCNC(=O)c1ccc(N(CC=C)S(C)(=O)=O)cc1	-3.8	-1.4	6.6	7.0	0.5	-0.2
Cn1nc(-c2ccccc2)cc1NC(=O)Nc1ccc(C(C)(C)C)cc1	0.4	8.3	8.1	28.5*	-1.8	1.5
Cc1ccc(C(=O)c2c(C)oc3c2C(=O)C(=O)c2ccccc2-3)cc1	51.7*	x	x	x	x	x

Compound activity as filed in PubChem BioAssay.
